# High-throughput results deposited in PubChem by several laboratories.
# An excerpt weighted towards active compounds, which were near 3.3% of everything screened.
# SMARCA2 act – SMARCA2 function activation, primary screen; MG213 cells, MMTV-luciferase reporter, dexamethasone, overnight; activation, % at 9.1 µM; hit rate 1% among 370,000; AID 652017; in the data active means activation above about 7.8%;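 further: 0% = vehicle wells and 100% = reference activator wells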
# esBAF inh – inhibitors of esBAF chromatin remodeling in mouse ES cells. Bmi1-luciferase knock-in reporter, 24 h; 100% = twice the neutral-well signal. reporter increase, % at 12.5 µM. hit rate 2% among 350,000. AID 602393; in the data active means activation above about 40%; inconclusive means no clear call, values can overlap the other calls;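 further: 0% = median of the plate's neutral control wells and 100% = double that signal; a rise in the Bmi1 reporter signal indicates esBAF inhibition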
# 697 NFkB inh – inhibitors of the PMA/ionomycin-induced NF-kB reporter in 697 B cells. hit rate 0.33% among 330,000. inhibition, % at 4 µM. 697 B-cell NF-kB luciferase reporter, 16 h; in the data active means inhibition above about 35%
# Jurkat NFkB inh – lowers PMA/ionomycin-induced NF-kB signal in Jurkat cells. PMA/ionomycin-induced NF-kB luciferase reporter, luminescence. inhibition, % at 4 µM. hit rate 0.53% among 330,000; in the data active means inhibition above about 50%
# Gli-Sufu antag – blocks Gli-Sufu signaling in a luciferase reporter. Sufu-KO-LIGHT fibroblasts, Gli luciferase reporter luminescence. inhibition, % at 5 µM. hit rate 0.74% among 340,000;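 active means inhibition above about 55%, limit read from the data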;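 further: 0% = DMSO-treated cells and 100% = wells with medium but no cells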
# 697 NFkB conf – inhibitors of the PMA/ionomycin-induced NF-kB reporter in 697 B cells, retest. shares compounds with 697 NFkB inh. 697 B-cell NF-kB luciferase, 16 h. inhibition, % at 4 µM. hit rate 35% among 2,000. AID 449746; in the data active means inhibition mostly above about 28%, no sharp cut-off; inactive means mostly below about 22%
# * = called active by the depositor; i = inactive; ? = inconclusive; / = no result given.
SMILES,SMARCA2 act,esBAF inh,697 NFkB inh,Jurkat NFkB inh,Gli-Sufu antag,697 NFkB conf
Cc1ccc(S(=O)(=O)/C(=C\N(C)C)c2cnc(Cl)s2)cc1,-1.8,/,36.3*,9.8,-5.5,22.6
Cc1cc(NS(=O)(=O)c2ccc(NC(=O)CSc3nnc(-c4ccncc4)n3Cc3ccco3)cc2)nc(C)n1,-4.6,/,/,/,/,/
COc1ccc(O)c(/C=N/NC(=O)c2cccc(N3CCCC3=O)c2)c1,-2.8,5.9,-14.2,14.0,7.4,/
CCN(CC)CCOC(=O)c1ccc(NC(=O)COc2cc(=O)n(CC)c3ccccc23)cc1,-1.2,1.0,39.3*,5.3,6.5,44.8*
CCOC(=O)c1nn(-c2ccccc2)c(C#N)c1NC(=O)c1nn(CC)cc1Br,-0.9,5.8,37.0*,13.0,22.8,40.2*
C[C@@H]1CN([C@@H](C)CO)C(=O)c2cc(NC(=O)Nc3ccc4c(c3)OCO4)ccc2O[C@@H](C)CCCCO[C@H]1CN(C)C(=O)c1ccccc1,/,4.0,/,/,/,/
COCCn1c(C)c(C)c2c(NCCc3ccccc3)ncnc21,-4.2,-30.4,-280.9,-77.0,24.8,-28.6
CN(C)Cc1cn(CC[C@@H]2CC[C@H](N)[C@@H](CO)O2)nn1,/,-3.3,/,/,/,/
Cc1cccnc1Nc1nc(-c2ccc(O)cc2O)cs1,5.3,31.1,-62.5,-77.4,-40.6,/
O=C(Nc1cccc(-c2nc3ccccc3s2)c1)C1=COCCO1,2.3,/,-19.0,-12.0,-13.0,/
CCn1c(CNC(=O)C2CCCCC2)cc2ccccc21,-1.7,8.0,8.7,-2.7,11.3,/
Cc1cc(NC(=O)c2c(Cl)cccc2Cl)no1,-4.8,/,-8.9,-15.1,-2.6,/
O=C1c2ccccc2C(=O)N1CSc1ncccn1,2.5,-2.6,36.4*,-6.6,-3.2,-8.8
COC(=O)C[C@H]1CC[C@@H]2[C@H](COc3ccc(NC(=O)Nc4cccc(C)c4)cc3C(=O)N2C)O1,/,10.7,/,/,/,/
CCn1cnc2cc(NCc3ccncc3)ccc21,-3.6,0.4,-37.5,-29.6,2.2,/
CO[C@@H]1CN(C)C(=O)c2cc(NS(=O)(=O)c3cn(C)cn3)ccc2OC[C@@H](C)N(CC2CC2)C[C@H]1C,/,-4.6,/,/,/,/
COc1cccc(-c2ccc3n(c2=O)C[C@@H]2[C@@H](CO)[C@H](C(=O)NCCN4CCCCC4)N(C)[C@H]32)c1,/,1.2,/,/,/,/
O=C(Nc1cccc(F)c1)N1C[C@H]2[C@@H](c3ccccc31)[C@@H](CO)N2C(=O)c1ccccc1F,/,1.0,/,/,/,/
Cc1ccsc1/C=C1\CCc2ccccc2C1=O,4.9,-33.8,-342.1,-141.1,-86.0,-299.4
CC(C)(C)c1ccc(-c2cc(-c3ccccc3O)[nH]n2)cc1,-4.9,-31.7,-368.4,-97.0,31.6,-220.3
Cc1cc(C)c(S(=O)(=O)N2CCCCC2CCNC(=O)C(=O)NC2CC2)c(C)c1 (stereo not given),/,/,i,-79.6,2.4,i
CO[C@H]1CN(C)C(=O)c2cc(NC(=O)C3CC3)ccc2OC[C@@H](C)N(C(=O)CN(C)C)C[C@H]1C,/,-0.7,/,/,/,/
C[C@@H]1CN([C@@H](C)CO)C(=O)c2cc(NS(=O)(=O)c3ccccc3)ccc2O[C@@H]1CN(C)CC1CC1,/,-1.3,/,/,/,/
COCCCn1c(=O)/c(=C/c2ccccc2OC(F)F)s/c1=C(\C#N)C(=O)NCCOC,-3.5,/,/,/,6.6,/
CC(=O)N(C)C[C@@H]1Oc2cc(C#Cc3ccccn3)ccc2S(=O)(=O)N([C@H](C)CO)C[C@@H]1C,/,-0.6,/,/,/,/
SMILES,SMARCA2 act,esBAF inh,697 NFkB inh,Jurkat NFkB inh,Gli-Sufu antag,697 NFkB conf
COC(=O)CCN1CCc2cc(N=Nc3ccc([N+](=O)[O-])cc3)ccc21,-1.2,/,-281.6,-90.1,4.7,-94.7
C[C@@H]1CCCCO[C@H](CN(C)Cc2ccc(C(=O)O)cc2)[C@@H](C)CN([C@@H](C)CO)C(=O)c2cc(NS(=O)(=O)c3cccs3)ccc2O1,/,7.0,/,/,/,/
CO[C@@H]1CN(C)C(=O)c2cc(NS(=O)(=O)c3cccc(C)c3)ccc2OC[C@@H](C)NC[C@@H]1C,/,-3.0,/,/,/,/
Cc1ccc(C(=O)Nc2ccc3ccccc3c2)cc1,-1.6,-66.2,-368.4,-112.2,-166.2,-446.6
Cc1ccc(C(=O)C(C)OC(=O)c2ccccc2[N+](=O)[O-])cc1 (stereo not given),5.6,/,-270.6,-115.1,-80.8,-209.9
CCCn1c(/C=N/Nc2nc3ccccc3[nH]2)nc2ccccc21,4.0,/,/,/,-1.5,/
Cn1cc(Cl)c(C(=O)Nc2nc3ccccc3s2)n1,7.9*,-4.3,-255.6,-88.8,-91.1,-266.9
CSC1CCCCC1(O)CSc1nc2c(cc1C#N)CCCC2 (stereo not given),-2.2,/,39.8*,-11.8,2.4,47.5*
CNC(=O)C[C@@H]1CC[C@H]2[C@@H](COC[C@H](O)CN2C(=O)c2ccc3c(c2)OCO3)O1,/,1.8,/,/,/,/
COc1ccccc1CNC(=O)Cc1ccc(OC)c(OC)c1,-0.7,-4.4,12.9,4.2,-1.4,/
CCC(=O)N1[C@@H]2Cn3c(cccc3=O)[C@H]1[C@@H](C(=O)NC1CCC1)[C@@H]2CO,/,3.1,/,/,/,/
N=c1c(C(=O)NC2CCCC2)cc2c(=O)n3ccccc3nc2n1CCN1CCOCC1,3.5,1.1,49.0*,1.7,-46.0,50.5*
Cc1[nH]n(-c2ccccc2)c(=O)c1N=Nc1ccccc1,1.6,/,-184.2,-83.9,7.7,/
C[C@H](CO)N1C[C@H](C)[C@@H](CN(C)CC2CCCCC2)Oc2ncc(C#C[C@@H](C)O)cc2C1=O,/,0.7,/,/,/,/
CC(=O)N[C@@H]1C=C[C@@H](CC(=O)NCc2ccc(Cl)cc2)O[C@H]1CO,/,4.8,/,/,/,/
COc1ccc(C(=O)Nc2ccccc2C(=O)NCc2ccco2)cc1OC,2.2,16.9,37.1*,13.4,-8.5,31.2*
Cc1cc(OCC(=O)Nc2ccc(CN3CCOCC3)cc2)c2c(C)c(C)c(=O)oc2c1,-2.3,-14.9,38.4*,5.7,48.7,20.9
COc1ccccc1/C=C1\SC(=S)N(CCC(=O)Nc2nnc(C)s2)C1=O,-1.7,-8.8,51.4*,9.6,-8.6,29.1*
CCn1c(=O)cc(OCC(=O)Nc2ccc(OC)c(OC)c2)c2ccccc21,-3.3,/,35.8*,6.6,-24.1,37.4*
COc1ccc(C(=O)O/N=C2\C(=O)N(C)c3ccccc32)cc1,-3.5,-10.9,-8.8,-5.0,5.0,/
Cn1nc(-c2ccc(N3CCOCC3)c(NS(=O)(=O)c3ccccc3)c2)c2ccccc2c1=O,-2.9,9.6,60.9*,16.3,8.9,33.3*
Cc1cc(-c2csc3nc[nH]c(=S)c23)cc(C)c1C,0.1,1.6,35.5*,2.1,1.3,-22.2
CCOC(=O)N1CCN(C(=O)c2ccc(Cn3c(=S)[nH]c4cc(OCC)c(OCC)cc4c3=O)cc2)CC1,-1.1,-8.5,37.0*,20.7,13.2,-4.2
COC(=O)c1cc(-c2ccc(Br)cc2)on1,-1.4,-3.3,3.2,16.1,-3.1,/
COCC#Cc1cnc2c(c1)C(=O)N([C@@H](C)CO)C[C@H](C)[C@@H](CN(C)Cc1ccc3c(c1)OCO3)O2,/,3.1,/,/,/,/
CO[C@H]1CN(C)C(=O)c2cc(NC(=O)NC(C)C)ccc2OC[C@@H](C)N(CC2CC2)C[C@@H]1C,/,-6.3,/,/,/,/
